Measured values as given in ChEMBL document CHEMBL4888484, “Replenishing the malaria drug discovery pipeline: Screening and hit evaluation of the MMV Hit Generation Library 1 (HGL1) against asexual blood stage Plasmodium falciparum ,using a nano luciferase reporter read-out” (2022).
Among all 150,000 compounds or so, about 540 (0.36%) showed an effect of 50% or more. The sample holds strong results, similar compounds and a random draw of the others, so the mix is not that of the screen.

The compounds below were run on Plasmodium falciparum (assay: Primary screen in NF54 nanoGlo assay, in single point, at 2uM, 72h; a lower Z score goes with more inhibition). Conditions: timepoint 72 hour.
Format: functional, Erythrocyte

SMILES | % Inhibition | Z score
O=C(c1ccncc1F)N1C[C@H]2CC[C@@H](C1)N(CC1CC1)C2 | 2% | -0.29
COc1ccc2c(c1)OC[C@@]1(C(=O)O)CN(CCC(F)(F)F)C[C@@H]21 | 3% | -0.33
C[C@@H](Cc1ccc(F)cc1)NCC(C)(C)C(N)=O | -4% | 0.56
COCCN1C[C@@H]2CC[C@H]1CN(C(=O)c1cc(C(C)C)on1)C2 | 4% | -0.35
COc1ccc(NC(=O)CN2CC=C(c3cnn(C)c3)CC2)cc1Cl | -9% | 1.67
CN(C(=O)CCC(F)(F)F)C1CC2CCC(C1)N2 (stereo unspecified) | -19% | 1.62
CC(C)n1ccc(C(=O)NC2CC(C(=O)O)c3ccccc32)n1 (stereo unspecified) | -1% | 0.16
CN(Cc1ccccc1)C[C@H]1C[N@@]2CC[C@H]1C[C@@H]2CNC(=O)c1ccccc1 | 11% | -1.99
C#CCN(C)C[C@H]1C[N@@]2CC[C@H]1C[C@@H]2CNC(=O)c1ccccc1 | 33% | -3.75
O=C(CNc1ccc(Cl)c(F)c1)N1CCC2(CC1)OCCO2 | 28% | -3.19
CC(NC[C@H](C)O)C(C)(C)c1ccc(F)cc1 (stereo partly specified) | -3% | 0.44
CN1CC[C@]2(CCN(c3ccnc4ccsc34)C2)C1 | 98% | -10.65
CCCS(=O)(=O)NC[C@H]1C[C@@H]2CCN1C[C@@H]2c1cc(C(CC)CC)nc(-c2ccncc2)n1 | 35% | -3.34
O=c1ccc(-c2cncnc2)c2n1C[C@H]1C[C@@H]2CN(S(=O)(=O)c2ccccc2)C1 | -11% | 1.78
CCc1cccc(N(C(=O)c2ccc(NC(C)=O)cc2)C2(C(=O)NCc3ccccc3)CCN(C(C)=O)CC2)c1 | 0% | 0
Cc1ncsc1CN1C[C@@H]2CC[C@H]1CN(Cc1c(C)noc1C)C2 | -5% | 0.89
Cc1cc(Cl)cc2c(N3CC[C@@]4(O)CCNC[C@H]4C3)ccnc12 | 3% | -0.52
c1ccc2c(CN3CCCCCC3)c[nH]c2c1 | 5% | -0.53
CC(C)(C)OC(=O)N1[C@@H]2CC[C@H]1[C@@H]1C[C@]1(C(=O)O)C2 | -10% | 1.06
CN(C)c1ccc(CN2CCN(CCO)[C@@H]3CS(=O)(=O)C[C@@H]32)cn1 | -3% | 0.58
CC1CCCC2CCCN(Cc3nc4c(cnn4C)c(=O)[nH]3)C12 (stereo unspecified) | -8% | 0.94

SMILES | % Inhibition | Z score
O=C(c1ccccc1)c1cc(Cl)ccc1NC(=O)[C@H]1CC(=O)N(c2ccc(F)cc2)C1 | 56% | -9.01
COCCn1cc(C(=O)N[C@H]2C[C@@](CO)(c3ccccc3)C2)nn1 | 1% | -0.11
CCCS(=O)(=O)Nc1ccc(=O)n2c1[C@@H]1C[C@@H](CN(C(=O)Nc3ccc(F)cc3)C1)C2 | 27% | -3.06
COCCn1ccc(C(=O)NC(C)(C)c2ccc(F)cc2Cl)n1 | 4% | -0.52
O=C(Cc1c[nH]c2ccccc12)N1CCN(Cc2nnn3c2CO[C@H](c2cccc(F)c2)C3)CC1 | -6% | 0.79
C=CCCC(CN1C[C@H]2CC=CC[C@H]2C1)Oc1ncccn1 (stereo partly specified) | -8% | 1.33
Cc1nc(CN2C[C@@H](CO)[C@H](c3ccc(Cl)cc3)C2)co1 | 4% | -0.83
CCC(CC)c1cc([C@H]2CN3CC[C@H]2C[C@@H]3CO)nc(-c2ccncc2)n1 | 25% | -2.22
CC(C)CCC(=O)N1CCC2CCN(C)CC21 (stereo unspecified) | -3% | 0.4
CCOc1ccccc1NC(=O)CN1CC=C(c2cnn(C)c2)CC1 | -1% | 0.1
CN1CCC[C@@]2(CCN(c3ccncc3C3CC3)C2)C1 | 0% | 0.05
Cc1cc(C(=O)NC2CC2)nn1[C@@H](C)C1CC1 | -5% | 0.91
O=C(c1cc(F)cc(F)c1)N1CCC2(CC1)N(c1ccccc1)C(=O)CS2(=O)=O | -15% | 2.33
Cc1cnc(N2C[C@H]3CN(C)C[C@H]3C2)c(Br)c1 | -1% | 0.19
CCOc1ccccc1NC(=O)c1ccc2oc(=O)n(Cc3ccc(F)cc3)c2c1 | 2% | -0.31
C=CCCC(CN1C[C@H]2CC=CC[C@H]2C1)Oc1ncc(F)cn1 (stereo partly specified) | 75% | -13.95
Fc1cnc(N2C[C@@H](c3ccccc3)[C@@H]3[C@H]2C2CCN3CC2)nc1 | -13% | 2.17
CCCc1cncnc1N1C[C@H]2CC[C@@H](C1)N(CCC)C2 | 7% | -1.29
Cc1ccc(C)n1[C@@H](Cc1cnc[nH]1)C(=O)O | -1% | 0.15
CCc1cc(CN[C@@H](C)Cc2ccc(F)cc2)on1 | -5% | 0.53
O=S(=O)(NC12CCCC1CNC2)c1onc(C2CC2)c1Cl (stereo unspecified) | 94% | -8.97

SMILES | % Inhibition | Z score
CC(=O)N(C1CCN(Cc2ccccc2)CC1)C1(C(=O)Nc2ccc3[nH]ccc3c2)CCN(C)CC1 | 92% | -11.04
O=C(Cc1ccc(O)c(F)c1)N1C[C@H]2c3ccccc3OC[C@@]2(C(=O)O)C1 | -2% | 0.24
c1cc(N2CC[C@@]3(CCCNC3)C2)c2sccc2n1 | 98% | -16.03
Cc1ccc(CNc2ncnc3[nH]ncc23)c(-n2cc(Cl)cn2)n1 | 12% | -2.28
COCCn1ccc(C(=O)N[C@H]2CCc3nc(C(C)C)nn3C2)n1 | 71% | -11.17
CC(C)c1ncc(C(=O)N[C@H]2CN3CCC2CC3)cn1 | 2% | -0.19
C[C@]1(c2ccccc2Cl)NC(=O)N(CC(=O)Nc2ccc(Cl)cc2C(=O)c2ccccc2)C1=O | -1% | 0.1
c1ccc2c(c1)C[C@H](Cc1ccc3c(c1)CNCC3)CO2 | 3% | -0.36
O=C(COc1ccccc1)N1CCCCC[C@@H]1CN1CCCC1 | 1% | -0.2
COc1cccc(CNC(=O)N2CC[C@@H]3CCN(C)C[C@@H]32)n1 | 88% | 0.42
Cc1ccc2c(c1)CCCN2C(=O)CN1CC=C(c2cnn(C)c2)CC1 | 55% | -3.45
C=CCCC(CN1C[C@H]2CC=CC[C@H]2C1)Oc1ccnc(C)n1 (stereo partly specified) | 3% | -0.6
CN1CCN2c3cccc(Cl)c3CC3(C(=O)NC(=O)N(c4ccc(F)cc4)C3=O)C2C1 (stereo unspecified) | 4% | -0.49
N#Cc1ccc(N[C@H]2CCN(C3CCOCC3)C2=O)cc1C(F)(F)F | 1% | -0.05
CCC(CC)c1cc([C@H]2CN3CC[C@H]2C[C@@H]3CNS(=O)(=O)Cc2ccccc2)nc(-c2ccncc2)n1 | 75% | -9.43
O=C(NCc1ccccc1)N1Cc2ccccc2-n2cccc2[C@H]1c1ccccc1 | -9% | 1.11
c1cc2c(c(-c3cnccn3)c1)CCNC2 | -4% | 0.84
CN(C)C1(CNc2ccc(C#N)c(Cl)c2)CCOCC1 | -5% | 0.53
C=CCN(C)C[C@H]1CN2CC[C@H]1C[C@@H]2CNC(=O)Nc1ccc(OC(F)(F)F)cc1 | 57% | -4.08
COc1ccc(-c2csc(-n3cc(C4=CCN(CCO)CC4)cn3)n2)cc1 | 50% | -5.49
CN1CCN(CC(=O)N2CCC3(CC2)OCCO3)c2ccc(Cl)cc21 | -13% | 2.46

SMILES | % Inhibition | Z score
CC(C)(N)Cc1ccc(C(F)(F)F)cc1 | 1% | -0.09
Cc1cc(C)n2ncc(CN3C[C@@H]4CC[C@H](C3)C(=O)N4)c2n1 | -11% | 1.38
CCOc1ccc(NC(=O)CN2CC=C(c3cnn(C)c3)CC2)cc1 | -9% | 0.93
Cc1ccc(CN2CCN(C(=O)Cc3cccnc3)[C@H]3CS(=O)(=O)C[C@H]32)o1 | 5% | -0.92
CCCCOc1ncccc1CNC(=O)C1CN2CCCC2CO1 (stereo unspecified) | -1% | 0.09
CCC(=O)Nc1ccc(C)c(NC(=O)C2(c3ccccc3)CCN(C)CC2)c1 | -9% | 1.09
CN1CCC2CCN(C(=O)Nc3nccs3)C2C1 (stereo unspecified) | -8% | 0.77
c1cc2c(cc1CCN1CCCC1)CCO2 | -12% | 1.27
Fc1cc(CNCC(F)F)ccc1Cl | -7% | 0.98
C[C@@H](Cc1ccccc1F)NCC1(CO)CCCC1 | -3% | 0.57
CC(Cc1ccccc1Br)NC(C)c1cccnc1 (stereo unspecified) | 2% | -0.27
Cc1cc(C(=O)NC2CC(C)n3ccnc32)nn1C(C)C (stereo unspecified) | 62% | -7.62
Cc1sc2ncnc(N3CCN4CCC[C@H]4C3)c2c1C | -5% | 0.64
O=C(c1ccccc1)c1cc(Cl)ccc1NC(=O)C1CCN(C(=O)c2ccco2)CC1 | 1% | -0.14
Cc1nc[nH]c1CN1C[C@H]2CC[C@@H](C1)N(C(=O)Cc1ccncc1)C2 | -5% | 0.88
CN(C)c1ccnc(N2C[C@@H](c3ccc4c(c3)OCO4)[C@@H]3[C@H]2C2CCN3CC2)n1 | -7% | 0.91
Clc1cccc2c(N3CC[C@]4(CCNC4)C3)ccnc12 | 23% | -3.12
Cc1oncc1C(=O)N1C[C@H](c2cc(F)cc(F)c2)[C@@H]2[C@H]1C1CCN2CC1 | -4% | 0.74
Cn1nc(C(=O)N2CCC3(CC2)OCCO3)c2ccccc2c1=O | -14% | 2.25
CN1CC[C@@]2(CCCN(c3ccncc3F)C2)C1 | -8% | 0.76
